Where “and” joins values, the source holds several entries; their conditions need not be identical. Identical values can stand only once. Results filed as inconclusive are left out. A call without a number means that no potency is given here. A structure can be active in one record and inactive in another. Calls of active or inactive are those of the source. Calls follow the shape of the dose curve; as a rule, active = well fitted curve in the direction sought with a large enough effect in the repeat runs; inconclusive = weak or mixed curves; inactive = no such curve, though single readings can be large; an effect the other way counts as inactive or inconclusive.
What was measured:
[1] = A CellTox Green Cytotoxicity Assay to monitor cytotoxicity in HEK293 cells - 32 hour (AID 1224881); also: nearly all actives have a fitted effect of over 40% in size; also: potency is read from the fitted curve at half-maximal effect
In short: (§1)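 Cytotoxicity was tracked continuously in HEK293 cells by a DNA-binding dye excluded from viable cells. Compounds were transferred in DMSO 5 h after seeding; fluorescence was recorded at intervals up to 40 h.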

[2] = A CellTox Green Cytotoxicity Assay to monitor cytotoxicity in HepG2 cells - 0 hour (AID 1224882); also: nearly all actives have a fitted effect of over 35% in size; also: potency is read from the fitted curve at half-maximal effect
In short: (§2)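 Real-time, homogeneous cytotoxicity readout: dead-cell DNA staining by CellTox Green in HepG2 monolayers, fluorescence measured at timed intervals up to 40 h of continuous compound exposure.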

[3] = A CellTox Green Cytotoxicity Assay to monitor cytotoxicity in HEK293 cells - 8 hour (AID 1224884); also: nearly all actives have a fitted effect of over 35% in size; also: potency is read from the fitted curve at half-maximal effect
In short: as §1

[4] = qHTS RealTime-Glo MT Cell Viability Assay in HepG2 cells - 16 hour (AID 1224885); also: nearly all actives have a fitted effect of over 50% in size; also: potency is read from the fitted curve at half-maximal effect
In short: (§3)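 Real-time, nonlytic viability: 600 HepG2 cells/well mixed with NanoLuc enzyme plus prosubstrate; 5 h settle, compound (DMSO) added by pintool; luminescence monitored over 40 h at 37 C.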

[5] = qHTS RealTime-Glo MT Cell Viability Assay in HEK293 cells - 24 hour (AID 1224886); also: nearly all actives have a fitted effect of over 50% in size; also: potency is read from the fitted curve at half-maximal effect
In short: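 Cells + reagent dispensed (600 cells/well, HEK293) → 5 h at 37 C/5% CO2 → 23 nL compound in DMSO pinned → 40 h at 37 C → luminescence read at 0, 8, 16, 24, 32, 40 h.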

[6] = qHTS RealTime-Glo MT Cell Viability Assay in HEK293 cells - 8 hour (AID 1224887); also: nearly all actives have a fitted effect of over 50% in size; also: potency is read from the fitted curve at half-maximal effect
In short: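 Nonlytic bioluminescent viability monitoring. HEK293 at 600 cells/well with reagent; 5 h settle; compound transfer by pintool; plates held at 37 C and read at set time points.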

[7] = A CellTox Green Cytotoxicity Assay to monitor cytotoxicity in HEK293 cells - 16 hour (AID 1224888); also: nearly all actives have a fitted effect of over 35% in size; also: potency is read from the fitted curve at half-maximal effect
In short: as §1

[8] = qHTS RealTime-Glo MT Cell Viability Assay in HepG2 cells - 0 hour (AID 1224889); also: nearly all actives have a fitted effect of over 50% in size; also: potency is read from the fitted curve at half-maximal effect
In short: as §3

[9] = A CellTox Green Cytotoxicity Assay to monitor cytotoxicity in HepG2 cells - 32 hour (AID 1224883); also: nearly all actives have a fitted effect of over 50% in size
In short: as §2

[10] = A CellTox Green Cytotoxicity Assay to monitor cytotoxicity in HepG2 cells - 8 hour (AID 1224890); also: nearly all actives have a fitted effect of over 45% in size; also: potency is read from the fitted curve at half-maximal effect
In short: as §2

SMILES	Potency [1]	Potency [2]	Potency [3]	Potency [4]	Potency [5]	Potency [6]	Potency [7]	Potency [8]	Potency [9]	Potency [10]
Nc1ccc(-c2ccc(N)cc2)cc1	inactive	inactive	inactive	inactive	inactive	inactive	inactive	inactive	–	–
O=C(O)CC(O)(CC(=O)O)C(=O)O	inactive	inactive	inactive	–	inactive	inactive	inactive	inactive	inactive	inactive
O=C(O)CCl	inactive	inactive	inactive	–	inactive	inactive	inactive	inactive	–	–
Oc1cccc2cccnc12	17.5 µM (active) and 6.16 µM (active) and inactive	inactive	inactive	–	5.49 µM (active) and inactive	inactive	inactive	inactive	–	inactive
CC(Cl)(Cl)C(=O)O	inactive	inactive	inactive	–	inactive	inactive	inactive	inactive	–	inactive
O=c1[nH]c(=O)n(Cl)c(=O)n1Cl	inactive	inactive	inactive	–	inactive	inactive	inactive	inactive	–	inactive
CCCC[N+]1(C)CCCCC1	inactive	inactive	inactive and 55.7 µM (active)	–	inactive	inactive	inactive	inactive	–	–
CCCCCCCCCCCCn1cc[n+](C)c1	–	inactive	inactive and 55.9 µM (active)	–	–	inactive	–	inactive	–	–
Cc1cc(Cl)ccc1N	inactive and 38.9 µM (active)	inactive and 38.9 µM (active)	inactive and 34.7 µM (active)	–	inactive	inactive	–	inactive	–	inactive and 43.6 µM (active)
O=C(O)c1ccccc1O	inactive	inactive	inactive	–	inactive	inactive	inactive	inactive	–	–
COc1ccc(N)cc1	inactive	inactive	inactive	–	inactive	inactive	inactive	inactive	–	–
CC(=O)[O][Hg][c]1ccccc1	611 nM (active) and 977 nM (active) and 213 nM (active)	inactive	inactive	–	344 nM (active) and 1.1 µM (active) and 239 nM (active)	433 nM (active) and 1.55 µM (active) and 425 nM (active)	1.9 µM (active)	inactive	–	2.73 µM (active) and 2.19 µM (active) and 1.2 µM (active)
CC[N+]1(C)CCCC1	inactive	inactive	inactive	–	inactive and 24.6 µM (active)	inactive	inactive	inactive	–	inactive
CCCCCCCCCCCCOS(=O)(=O)O	–	inactive	48.3 µM (active) and inactive	–	inactive	inactive	–	inactive	inactive	–
CCCCCC[n+]1ccccc1	inactive	inactive	inactive	–	inactive	inactive	inactive	inactive	–	–
O=C(O)COc1ccc(Cl)cc1Cl	inactive	inactive	inactive	–	inactive	inactive	inactive	inactive	–	–
CCCCCCCCCCCCCC[P+](CCCCCC)(CCCCCC)CCCCCC	12.4 µM (active) and 19.7 µM (active)	inactive	19.6 µM (active) and 22.1 µM (active) and inactive	–	5.52 µM (active) and 6.22 µM (active) and 3.46 µM (active)	12.4 µM (active) and 17.5 µM (active)	–	inactive	–	–
Oc1ccccc1-c1ccccc1	inactive	inactive	inactive	–	inactive	inactive	inactive	inactive	–	–

SMILES	Potency [1]	Potency [2]	Potency [3]	Potency [4]	Potency [5]	Potency [6]	Potency [7]	Potency [8]	Potency [9]	Potency [10]
CCC(=O)C(CC(C)N(C)C)(c1ccccc1)c1ccccc1 (stereo not drawn)	inactive	inactive	inactive	inactive	–	inactive	inactive	inactive	–	–
C[C@]12CCC(=O)C=C1CC[C@@H]1[C@@H]2CC[C@]2(C)C(=O)CC[C@@H]12	inactive	inactive	inactive	–	27.1 µM (active) and inactive	inactive	inactive	34.1 µM (active) and 21.9 µM (active) and inactive	–	–
Nc1ccc(-c2ccc(N)c(Cl)c2)cc1Cl	inactive and 49 µM (active)	inactive and 43.6 µM (active)	inactive and 49 µM (active)	–	15.6 µM (active) and 24.5 µM (active)	24.5 µM (active)	–	inactive	–	–
CCCC[n+]1cccc(C)c1	inactive	inactive	inactive	–	inactive	inactive	inactive	inactive	–	–
CCCCCCCCCCCC(=O)O	inactive	inactive	inactive	–	inactive	inactive	inactive	inactive	–	inactive
CCCC[N+]1(C)CCCC1	inactive	inactive	inactive	–	inactive	inactive	inactive	inactive	–	inactive
CC(=O)O	inactive	inactive	inactive	–	inactive	inactive	inactive	inactive	–	inactive
CCNc1nc(Cl)nc(NCC)n1	inactive	inactive	inactive	–	inactive	inactive	inactive	inactive	–	–
Nc1ccccc1	inactive	inactive	inactive	–	inactive	inactive	inactive	inactive	–	inactive
C1CCC(NC2CCCCC2)CC1	inactive	inactive	inactive	–	inactive	inactive	inactive	inactive	–	inactive
CCn1cc[n+](C)c1C	inactive	inactive	inactive	–	inactive	inactive	inactive	inactive	–	inactive
CCCCCCCCCCCCCCCCn1cc[n+](C)c1	inactive and 19.7 µM (active) and 24.6 µM (active)	inactive	inactive and 49.4 µM (active)	inactive and 49.4 µM (active) and 49.1 µM (active)	–	inactive and 55.4 µM (active) and 55.1 µM (active)	–	inactive	–	–
CCC[N+]1(C)CCCC1	inactive	inactive	inactive	–	inactive	inactive	inactive	inactive	–	–
COP(=O)(OC)OC=C(Cl)Cl	inactive	inactive	inactive	–	inactive	inactive	inactive	inactive	–	–
CCCCCCCCn1cc[n+](C)c1	21.7 µM (active) and inactive	inactive	inactive	–	3.86 µM (active) and 4.41 µM (active)	inactive	inactive	inactive	–	–
O=S(=O)(O)O	inactive	inactive	inactive	–	inactive	inactive	inactive	inactive	–	inactive
O=[N+]([O-])c1ccccc1O	inactive	inactive	inactive	–	inactive	inactive	inactive	inactive	–	–

From PubChem BioAssay (Tox21)
